Experimental findings from PubChem BioAssay (Tox21) are described below.

Experiment [1] deals with Thyrotropin-releasing hormone receptor (Homo sapiens) (UniProt P34981). The experiment is described as follows: qHTS assay to identify small molecule agonists of the thyrotropin-releasing hormone receptor (TRHR) signaling pathway (AID 1346891; calls by dose curve;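 also: HEK293 cells expressing TRHR with calcium dye readout; series mostly up to about 58 µM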). Put shortly: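 In 1536-format, 1500 TRHR-Hek293 cells per well grew 18 h, took up calcium dye for 2 h at 37 °C, received compound, and were read kinetically; 15-point titrations, triplicates.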
Sequence of Thyrotropin-releasing hormone receptor (Homo sapiens) (P34981 whole entry, looked up): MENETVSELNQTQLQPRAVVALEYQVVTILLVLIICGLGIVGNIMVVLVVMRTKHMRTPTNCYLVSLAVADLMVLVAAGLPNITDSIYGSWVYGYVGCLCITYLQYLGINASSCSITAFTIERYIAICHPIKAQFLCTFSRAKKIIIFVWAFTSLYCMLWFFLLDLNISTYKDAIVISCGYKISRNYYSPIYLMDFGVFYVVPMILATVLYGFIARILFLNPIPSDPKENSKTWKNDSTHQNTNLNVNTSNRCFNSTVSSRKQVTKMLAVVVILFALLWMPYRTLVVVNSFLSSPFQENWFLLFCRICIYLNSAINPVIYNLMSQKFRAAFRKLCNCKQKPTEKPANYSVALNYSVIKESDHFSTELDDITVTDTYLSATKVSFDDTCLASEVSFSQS
(qHTS replaces the single test concentration by a dilution series.)

A short description of experiment [2]: Human pregnane X receptor (PXR) small molecule agonists, qHTS cell viability counter screen (AID 1346977). Also: nearly all actives have a fitted effect of over 50% in size. Put shortly:
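Readout is CellTiter-Fluor fluorescence from PXR-Luc HepG2 cells. Plated cells rested 5hr, then were treated with compounds for 24hr at 37C and 5% CO2, with reagent present during the last hour.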

The nature of experiment [3]: Caspase-3/7 induction in HepG2 cells by small molecules, qHTS assay (AID 1346978). Also: nearly all actives have a fitted effect of over 15% in size. In short, it runs like this:
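Wild-type HepG2 cells (2,000/well) were settled 5 h at 37 C, 5% CO2, then exposed to compounds in DMSO for 17 h. Caspase-3/7 activity was read by luminescence 30 min after adding Caspase-Glo 3/7 reagent at room temperature.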

Experiment [4] in a line: Caspase-3/7 induction in CHO-K1 cells by small molecules, qHTS cell viability counter screen (AID 1346979). Also: nearly all actives have a fitted effect of over 35% in size. In short, it runs like this: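 To flag cytotoxic compounds, treated CHO-K1 wild-type cells were given CellTiter-Fluor at 16hr and read fluorescently after 1hr at 37C; the caspase-3/7 luminescence was measured in these same wells.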
In experiment [5] the target is Cytochrome P450 1A2 (Homo sapiens) (UniProt P05177). The experiment can be described thus: Cytochrome P450 Family 1 Subfamily A Member 2 (CYP1A2) small molecule antagonists: luciferase reporter qHTS assay (AID 1671199). Also: nearly all actives have a fitted effect of over 50% in size. Also: potency is read from the fitted curve at half-maximal effect. As to activity change, negative = inhibition: series mostly up to about 120 µM. In short, it runs like this: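 Steps: enzyme-substrate mix dispensed; test compounds and furafylline control pinned in; 10 min room temperature; NADPH regeneration solution added, 1 h; reaction stopped with luciferin detection reagent; luminescence read after 20 min.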
Sequence of Cytochrome P450 1A2 (Homo sapiens) (P05177 whole entry, looked up): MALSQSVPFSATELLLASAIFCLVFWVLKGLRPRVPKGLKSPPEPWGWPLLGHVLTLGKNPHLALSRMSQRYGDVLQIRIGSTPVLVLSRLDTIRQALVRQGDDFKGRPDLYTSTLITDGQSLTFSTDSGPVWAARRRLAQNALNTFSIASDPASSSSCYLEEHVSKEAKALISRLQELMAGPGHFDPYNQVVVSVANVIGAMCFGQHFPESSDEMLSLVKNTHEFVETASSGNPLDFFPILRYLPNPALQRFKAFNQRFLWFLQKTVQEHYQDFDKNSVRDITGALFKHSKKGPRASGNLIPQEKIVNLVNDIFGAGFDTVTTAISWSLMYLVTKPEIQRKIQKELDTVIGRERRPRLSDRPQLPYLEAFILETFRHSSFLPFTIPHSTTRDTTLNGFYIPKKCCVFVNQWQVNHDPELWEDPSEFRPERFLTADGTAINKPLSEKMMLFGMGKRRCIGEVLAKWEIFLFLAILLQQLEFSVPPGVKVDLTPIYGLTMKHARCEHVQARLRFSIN
(In general: In a reporter assay the amount or activity of a reporter protein is the signal.)

Experiment [6] deals with Voltage-gated inwardly rectifying potassium channel KCNH2 (Homo sapiens) (UniProt Q12809). The experiment can be described thus: Human Ether-a-go-go-Related Gene (hERG) channel small molecule antagonists: fluorescence cell-based qHTS assay (AID 1671200).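 Also: hERG-expressing U2OS cells given a thallium stimulus after FluxOR II dye loading; series mostly up to about 77 µM; nearly all actives have a fitted effect of over 50% in size.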 In short, it runs like this: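 Measured: Tl+ flux via fluorescence (480/540 nm) in hERG-expressing U2OS cells after 1 h dye loading at room temperature.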
Sequence of Voltage-gated inwardly rectifying potassium channel KCNH2 (Homo sapiens) (Q12809 whole entry, looked up): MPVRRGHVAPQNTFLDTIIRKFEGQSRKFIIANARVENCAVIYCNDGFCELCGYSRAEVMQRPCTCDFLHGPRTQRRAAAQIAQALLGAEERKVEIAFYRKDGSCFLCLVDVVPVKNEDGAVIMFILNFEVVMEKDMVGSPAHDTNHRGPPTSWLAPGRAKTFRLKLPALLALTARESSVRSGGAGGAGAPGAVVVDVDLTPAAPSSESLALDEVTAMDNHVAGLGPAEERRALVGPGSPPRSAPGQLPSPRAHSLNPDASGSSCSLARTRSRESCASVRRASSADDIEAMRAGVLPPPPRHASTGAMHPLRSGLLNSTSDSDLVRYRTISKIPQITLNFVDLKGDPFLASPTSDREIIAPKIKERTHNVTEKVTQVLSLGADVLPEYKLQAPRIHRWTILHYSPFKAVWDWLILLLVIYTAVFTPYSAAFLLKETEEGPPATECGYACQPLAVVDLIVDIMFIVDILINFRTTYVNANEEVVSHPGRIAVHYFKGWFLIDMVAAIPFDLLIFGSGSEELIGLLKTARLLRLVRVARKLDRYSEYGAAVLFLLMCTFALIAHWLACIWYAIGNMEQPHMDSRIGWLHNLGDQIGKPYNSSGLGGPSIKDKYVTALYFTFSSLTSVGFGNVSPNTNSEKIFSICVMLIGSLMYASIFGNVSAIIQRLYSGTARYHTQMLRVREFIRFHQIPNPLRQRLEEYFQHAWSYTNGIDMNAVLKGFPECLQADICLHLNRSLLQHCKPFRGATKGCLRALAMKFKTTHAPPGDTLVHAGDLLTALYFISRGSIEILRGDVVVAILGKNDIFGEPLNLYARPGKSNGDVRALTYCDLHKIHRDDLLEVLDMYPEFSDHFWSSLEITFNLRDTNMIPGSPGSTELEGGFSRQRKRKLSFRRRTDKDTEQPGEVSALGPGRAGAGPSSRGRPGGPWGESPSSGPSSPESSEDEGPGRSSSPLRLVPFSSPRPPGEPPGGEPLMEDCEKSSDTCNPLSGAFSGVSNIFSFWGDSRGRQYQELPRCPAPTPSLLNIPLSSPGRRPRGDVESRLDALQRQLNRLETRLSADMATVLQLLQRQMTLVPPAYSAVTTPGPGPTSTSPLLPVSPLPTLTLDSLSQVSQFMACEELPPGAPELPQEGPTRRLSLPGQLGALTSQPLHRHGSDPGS
(hERG is a cardiac potassium channel; its block is linked to QT prolongation.)

Experiment [7] has as its target Cytochrome P450 3A4 (Homo sapiens) (UniProt P08684). The experiment can be described thus: Cytochrome P450 Family 3 Subfamily A Member 4 (CYP3A4) small molecule antagonists: luciferase reporter qHTS assay (AID 1671201). Also: series mostly up to about 120 µM; nearly all actives have a fitted effect of over 50% in size. In short, it runs like this:
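Setup: enzyme-substrate mix, compound pin transfer, 10 min RT. Reaction: NADPH regeneration solution, 1 h RT. Readout: detection reagent stops turnover, luminescence measured after 20 min, expressed in relative luminescence units.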

A short description of experiment [8]: Caspase-3/7 induction in CHO-K1 cells by small molecules, qHTS assay (AID 1346980). Also: nearly all actives have a fitted effect of over 15% in size. Put shortly: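 Wild-type cells were seeded at 1,500 per well and settled 5 hr at 37 C, 5% CO2, then exposed to DMSO-dissolved compounds for 17 hr. Caspase-Glo 3/7 reagent was added, and luminescence was read after 30min at room temperature.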
Experiment [9] can be described thus: Caspase-3/7 induction in HepG2 cells by small molecules, qHTS cell viability counter screen (AID 1346981). Also: series mostly up to about 92 µM; nearly all actives have a fitted effect of over 30% in size. Put shortly: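 In this quantitative HTS counter screen, compounds delivered in DMSO were left on unmodified HepG2 cells for 16 hr at 37 C. Viability was then determined fluorometrically with CellTiter-Fluor, in parallel with caspase-3/7 induction in the same wells.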

Experiment [10] deals with Nuclear receptor subfamily 1 group I member 2 (Homo sapiens) (UniProt O75469). The experiment can be described thus: Human pregnane X receptor (PXR) small molecule agonists, qHTS assay (AID 1346982). Also: nearly all actives have a fitted effect of over 35% in size. In short, it runs like this: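 Reporter HepG2 cells expressing PXR-Luc are cultured in charcoal-stripped FBS (5%), treated with compounds for 24 hr at 37 C, and assayed by ONE-Glo luminescence after 30 min at room temperature.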
Sequence of Nuclear receptor subfamily 1 group I member 2 (Homo sapiens) (O75469 whole entry, looked up): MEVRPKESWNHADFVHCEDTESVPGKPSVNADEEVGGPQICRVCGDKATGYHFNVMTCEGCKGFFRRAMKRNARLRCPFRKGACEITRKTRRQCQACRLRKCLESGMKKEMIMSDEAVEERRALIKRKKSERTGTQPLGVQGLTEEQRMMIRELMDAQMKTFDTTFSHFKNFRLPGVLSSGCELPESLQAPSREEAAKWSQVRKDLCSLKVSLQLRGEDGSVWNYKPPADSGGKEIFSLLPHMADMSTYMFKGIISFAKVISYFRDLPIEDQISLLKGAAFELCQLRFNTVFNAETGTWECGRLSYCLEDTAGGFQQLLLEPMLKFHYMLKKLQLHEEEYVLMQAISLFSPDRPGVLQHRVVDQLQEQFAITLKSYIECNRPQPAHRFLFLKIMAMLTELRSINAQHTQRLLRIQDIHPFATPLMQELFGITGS

The target of experiment [11] is Cytochrome P450 2D6 (Homo sapiens) (UniProt P10635). The experiment can be described thus: Cytochrome P450 Family 2 Subfamily D Member 6 (CYP2D6) small molecule antagonists: luciferase reporter qHTS assay (AID 1671196). Put shortly:
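Test chemicals meet CYP2D6 plus proluciferin substrate (10 min, RT); NADPH regenerating solution then drives turnover for 1 h. Detection reagent halts the reaction; luminescence measured after 20 min.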

The target of experiment [12] is Cytochrome P450 2C9 (Homo sapiens) (UniProt P11712). The experiment is described as follows: Cytochrome P450 Family 2 Subfamily C Member 9 (CYP2C9) small molecule antagonists: luciferase reporter qHTS assay (AID 1671198). Also: nearly all actives have a fitted effect of over 50% in size. Also: potency is read from the fitted curve at half-maximal effect. As to activity change, negative = inhibition: series mostly up to about 120 µM. Put shortly: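 CYP2C9 activity was measured with a P450-Glo proluciferin substrate. Enzyme–substrate mix was held with compound for 10 min at room temperature, then NADPH regeneration solution was added for 1 h at 37C. Luciferin product was read as luminescence.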
Sequence of Cytochrome P450 2C9 (Homo sapiens) (P11712 whole entry, looked up): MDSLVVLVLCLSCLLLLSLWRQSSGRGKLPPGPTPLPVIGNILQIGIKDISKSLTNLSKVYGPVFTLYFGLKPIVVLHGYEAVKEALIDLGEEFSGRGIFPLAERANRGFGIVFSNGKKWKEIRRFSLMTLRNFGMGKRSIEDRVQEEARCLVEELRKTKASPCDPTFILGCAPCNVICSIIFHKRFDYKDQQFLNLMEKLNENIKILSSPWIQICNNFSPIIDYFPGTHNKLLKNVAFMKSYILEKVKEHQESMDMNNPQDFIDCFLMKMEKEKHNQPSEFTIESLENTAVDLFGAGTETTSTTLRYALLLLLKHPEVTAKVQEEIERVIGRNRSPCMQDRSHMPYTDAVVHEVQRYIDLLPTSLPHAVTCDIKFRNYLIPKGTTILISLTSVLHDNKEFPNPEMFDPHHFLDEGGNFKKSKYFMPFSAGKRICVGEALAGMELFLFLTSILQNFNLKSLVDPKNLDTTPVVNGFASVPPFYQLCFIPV

For experiment [13], the target named is Cytochrome P450 2C19 (Homo sapiens) (UniProt P33261). The experiment can be described thus: Cytochrome P450 Family 2 Subfamily C Member 19 (CYP2C19) small molecule antagonists: luciferase reporter qHTS assay (AID 1671197). Also: nearly all actives have a fitted effect of over 65% in size. Also: potency is read from the fitted curve at half-maximal effect. As to activity change, negative = inhibition: series mostly up to about 120 µM. Put shortly:
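Quantitative high-throughput screen of the Tox21 library using CYP2C19 with proluciferin substrate. Reaction: NADPH regeneration, 37C, 1 h, after 10 min compound preincubation at room temperature. Readout: luminescence.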

For experiment [14], the target named is Nuclear receptor subfamily 1 group I member 2 (Homo sapiens) (UniProt O75469). The experiment is described as follows: CYP3A4 induction through human pregnane X receptor (PXR) by small molecules, qHTS assay (AID 1346984). Also: nearly all actives have a fitted effect of over 40% in size. In short, it runs like this: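 Induction measured in HepG2-based DPX-2 cells co-expressing human PXR and a CYP3A4 promoter-driven luciferase. After a 24-hour compound exposure, cells received CYP3A4 luciferin substrate at 3uM final for 3 hours, and light output was then recorded.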

The target is the same in experiment [15]. The experiment is described as follows: Human pregnane X receptor (PXR) activation by small molecules, qHTS assay (AID 1346985). Also: nearly all actives have a fitted effect of over 40% in size. In short, it runs like this: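 DPX-2 cells (HepG2 co-transfected with a PXR response element and a CYP3A4-promoter luciferase construct) were seeded at 2,000 per well, rested 5 hr at 37C, then exposed to DMSO-dissolved compounds for 24 hr. Activation was read as luciferase luminescence.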

Unmarked numbers belong to inactive results. Results filed as inconclusive are left out. Active and inactive are the calls of the source. Unless noted, calls follow the shape of the dose curve; as a rule, active = well fitted curve in the direction sought with a large enough effect in the repeat runs; inconclusive = weak or mixed curves; inactive = no such curve, though single readings can be large; an effect the other way counts as inactive or inconclusive.
% is scaled to controls: 0 for no effect and ±100 for the full control effect.

Sequence of Cytochrome P450 2D6 (Homo sapiens) (P10635 whole entry, looked up): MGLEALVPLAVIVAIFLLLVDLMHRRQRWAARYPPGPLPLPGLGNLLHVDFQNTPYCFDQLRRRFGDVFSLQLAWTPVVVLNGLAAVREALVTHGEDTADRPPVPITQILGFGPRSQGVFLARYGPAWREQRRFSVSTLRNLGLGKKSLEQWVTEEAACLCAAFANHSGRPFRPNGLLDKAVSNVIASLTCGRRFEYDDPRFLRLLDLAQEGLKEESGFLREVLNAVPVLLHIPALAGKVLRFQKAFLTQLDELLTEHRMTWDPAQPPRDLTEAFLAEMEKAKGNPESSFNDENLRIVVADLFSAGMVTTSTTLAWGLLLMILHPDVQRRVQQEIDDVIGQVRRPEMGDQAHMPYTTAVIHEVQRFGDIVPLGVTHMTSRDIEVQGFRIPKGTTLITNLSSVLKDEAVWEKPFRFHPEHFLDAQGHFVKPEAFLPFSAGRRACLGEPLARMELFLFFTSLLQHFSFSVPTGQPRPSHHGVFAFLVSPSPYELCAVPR
Sequence of Cytochrome P450 3A4 (Homo sapiens) (P08684 whole entry, looked up): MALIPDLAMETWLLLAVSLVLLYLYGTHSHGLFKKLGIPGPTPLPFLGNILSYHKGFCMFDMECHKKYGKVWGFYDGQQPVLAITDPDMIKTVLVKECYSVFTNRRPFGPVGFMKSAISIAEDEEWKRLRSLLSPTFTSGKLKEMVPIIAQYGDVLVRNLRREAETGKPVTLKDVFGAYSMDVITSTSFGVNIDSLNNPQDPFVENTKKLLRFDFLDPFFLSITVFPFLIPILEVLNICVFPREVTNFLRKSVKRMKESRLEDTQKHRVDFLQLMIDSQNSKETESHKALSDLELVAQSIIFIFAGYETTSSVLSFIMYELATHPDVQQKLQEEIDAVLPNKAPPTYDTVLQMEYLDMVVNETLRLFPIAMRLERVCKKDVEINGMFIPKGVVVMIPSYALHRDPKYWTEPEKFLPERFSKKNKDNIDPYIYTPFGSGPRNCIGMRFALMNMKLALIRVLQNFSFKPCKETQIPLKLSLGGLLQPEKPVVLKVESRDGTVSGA
Sequence of Cytochrome P450 2C19 (Homo sapiens) (P33261 whole entry, looked up): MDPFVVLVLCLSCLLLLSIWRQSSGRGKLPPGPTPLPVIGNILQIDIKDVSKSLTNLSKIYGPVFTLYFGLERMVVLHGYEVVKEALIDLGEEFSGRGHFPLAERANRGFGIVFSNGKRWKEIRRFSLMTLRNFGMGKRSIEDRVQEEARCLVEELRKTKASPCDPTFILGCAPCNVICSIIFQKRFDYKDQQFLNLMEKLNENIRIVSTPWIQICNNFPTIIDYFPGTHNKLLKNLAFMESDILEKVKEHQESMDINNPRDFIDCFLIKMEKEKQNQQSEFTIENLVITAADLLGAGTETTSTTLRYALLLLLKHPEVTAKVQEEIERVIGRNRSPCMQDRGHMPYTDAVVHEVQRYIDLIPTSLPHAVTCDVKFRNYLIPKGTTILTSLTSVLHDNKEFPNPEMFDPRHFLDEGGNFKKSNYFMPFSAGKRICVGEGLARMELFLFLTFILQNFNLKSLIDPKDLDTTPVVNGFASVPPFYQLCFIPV

As to `CCC(C)(C)C1CCC(OC)CC1` (configuration not stated), the call in [1] and in experiment [3] was inactive. Besides, the Potency entry in [2], in experiment [4], in [5], in experiment [6] and in experiment [7] was “inactive” throughout.
With `FC(F)(F)C(F)(F)C(F)(F)C(F)(F)C(F)(F)C(F)(F)C(F)(F)C(F)(F)C(F)(F)C(F)(F)F`, the activation in [1] was 0.116% [at 5.23 µM]; in [10], -1.65% [at 8.39 µM]. Also, the activity change, negative = cytotoxicity is 1.13% [at 8.39 µM] in experiment [2] and 5.96% [at 8.39 µM] in experiment [9]. In addition, the caspase activation in [3] was -0.76% [at 8.39 µM]. Further, the caspase-3/7 activation in [8] is -0.497% [at 8.39 µM]. For the same compound, the activity change, negative = inhibition in experiment [11] was -5% [at 10.5 µM]; in [12], -5.26% [at 10.5 µM]; in experiment [5] it was -15.3% [at 10.5 µM]; in experiment [7], -3.38% [at 10.5 µM].
As for `Cc1c(F)cc2c(=O)c(C(=O)O)cn3c2c1CCC3C` (configuration not stated), the result in experiment [1], in [3], in experiment [8] and in experiment [9] was inactive. In addition, the Potency result in experiment [2], in experiment [10], in [11], in experiment [13], in experiment [12] and in experiment [5] was “inactive” in each case. The Potency result in experiment [6] and in experiment [7] was “inactive” throughout.
Turning to `COc1ccc2cc(C=O)ccc2c1`, the compound was called inactive in experiment [1], in experiment [3] and in experiment [9]. The Potency result in experiment [2], in [4], in experiment [11], in experiment [6] and in experiment [7] was “inactive” each time. Further, the Potency in experiment [13] was 15.5 µM (active); in [12] it was 17.4 µM (active); in experiment [5], 13.8 µM (active).
Take `CCCc1ccc(N)cc1`: the outcome in experiment [1], in experiment [3] and in experiment [9] was inactive. Also, the Potency result in [2], in experiment [4], in [11] and in experiment [6] was “inactive” each time. Besides, the Potency in experiment [5] was 35.6 µM (active).
For `O=C(O)c1ccccc1-c1ccc(C(F)(F)F)cc1`, the compound was called inactive in experiment [1], in experiment [3], in experiment [8] and in experiment [9]. The Potency entry in experiment [2], in [10], in experiment [14], in [15], in [11] and in experiment [13] was “inactive” throughout. In addition, the Potency entry in experiment [6] and in experiment [7] was “inactive” each time.
Turning to `[O-][N+](=Nc1ccccc1)c1ccccc1`, the call in experiment [1], in experiment [3], in experiment [8] and in experiment [9] was inactive. Moreover, the Potency entry in [2], in [14], in [15] and in experiment [7] was “inactive” throughout. Besides, the Potency in [13] is 63.3 µM (active); in [5], 5.64 µM (active).
For the compound `O=C1CC2(CCCC2)CC(=O)N1`, the compound was classed as inactive in experiment [1], in experiment [3], in experiment [8] and in [9]. The Potency entry in [2], in experiment [10], in experiment [11], in [13], in [12] and in experiment [5] was “inactive” each time. Also, the Potency entry in [7] is “inactive”.
`Cc1onc(-c2ccccc2)c1-c1ccc(S(N)(=O)=O)cc1`: the compound was classed as inactive in experiment [1], in experiment [3] and in [9]. For the same compound, the Potency result in [2], in experiment [4], in experiment [5], in experiment [6] and in [7] was “inactive” each time. Besides, the figures for the Potency in [13] and in experiment [12] were 7.76 µM (active) and 13.8 µM (active), respectively.
On to `COc1nc(C)nc(N)n1`, for which the outcome in experiment [1], in experiment [3], in experiment [8] and in experiment [9] was inactive. Besides, the Potency entry in experiment [2], in [10], in experiment [11], in experiment [13], in experiment [12] and in experiment [5] was “inactive” throughout. Moreover, in experiment [7], the Potency entry was “inactive”.
As to `CCCCCCC(CCCCCCCCCCC(=O)OCC(COC(C)=O)OC(C)=O)OC(C)=O` (configuration not stated), the compound was called inactive in [1], in experiment [3] and in experiment [9]. The Potency entry in experiment [2], in experiment [4], in experiment [10], in experiment [11], in experiment [6] and in experiment [7] was “inactive” each time. The Potency in [12] is 2.45 µM (active).
